# Results taken from ChEMBL document CHEMBL3988442, “University of Dundee, Small-Polar-MMV Screening Library” (2021).
# For some assays here: Entries with a potency or affinity are not part of this list.
# What was measured:
# Parameters in all cases: scale not given: direction of the effect not stated beside the values
# [1] = target: Protein translocase subunit SecA (Escherichia coli (strain K12)) (UniProt P10408); assay: Assay to Identify E. coli SecA ATPase Inhibitors; format: functional; conditions: 30 µM
# Chain of Protein translocase subunit SecA (Escherichia coli (strain K12)) (P10408 whole entry): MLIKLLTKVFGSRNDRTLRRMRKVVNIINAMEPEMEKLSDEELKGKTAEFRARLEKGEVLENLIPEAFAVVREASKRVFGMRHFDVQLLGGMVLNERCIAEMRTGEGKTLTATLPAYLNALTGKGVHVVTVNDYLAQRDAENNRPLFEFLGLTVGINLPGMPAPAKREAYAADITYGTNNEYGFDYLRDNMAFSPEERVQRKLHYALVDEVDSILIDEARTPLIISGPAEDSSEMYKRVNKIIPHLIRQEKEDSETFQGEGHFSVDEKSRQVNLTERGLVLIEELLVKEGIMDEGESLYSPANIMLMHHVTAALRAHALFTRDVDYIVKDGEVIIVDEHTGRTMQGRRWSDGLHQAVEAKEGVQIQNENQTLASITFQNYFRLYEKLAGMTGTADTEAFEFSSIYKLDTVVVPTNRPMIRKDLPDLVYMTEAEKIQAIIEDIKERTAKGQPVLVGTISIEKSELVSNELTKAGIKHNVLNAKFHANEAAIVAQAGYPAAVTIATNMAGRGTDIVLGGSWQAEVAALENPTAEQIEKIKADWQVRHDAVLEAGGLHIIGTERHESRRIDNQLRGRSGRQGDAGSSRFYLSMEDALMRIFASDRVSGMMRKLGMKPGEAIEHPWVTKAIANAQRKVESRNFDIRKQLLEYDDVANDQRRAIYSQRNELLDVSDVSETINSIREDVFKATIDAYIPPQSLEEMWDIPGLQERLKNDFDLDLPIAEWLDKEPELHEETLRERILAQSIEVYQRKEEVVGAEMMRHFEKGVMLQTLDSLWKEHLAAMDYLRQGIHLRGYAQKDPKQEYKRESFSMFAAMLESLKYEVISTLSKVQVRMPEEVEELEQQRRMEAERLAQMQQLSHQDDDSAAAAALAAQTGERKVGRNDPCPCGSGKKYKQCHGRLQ
# [2] = target: T1, Ubiquitin-activating enzyme e1, putative (Leishmania donovani (strain BPK282A1)) (UniProt E9BSI1); assay: Leishmania donovani Ubiquitin Activating Enzyme (LdE1); format: functional; conditions: 30 µM
# T1 sequence (whole entry): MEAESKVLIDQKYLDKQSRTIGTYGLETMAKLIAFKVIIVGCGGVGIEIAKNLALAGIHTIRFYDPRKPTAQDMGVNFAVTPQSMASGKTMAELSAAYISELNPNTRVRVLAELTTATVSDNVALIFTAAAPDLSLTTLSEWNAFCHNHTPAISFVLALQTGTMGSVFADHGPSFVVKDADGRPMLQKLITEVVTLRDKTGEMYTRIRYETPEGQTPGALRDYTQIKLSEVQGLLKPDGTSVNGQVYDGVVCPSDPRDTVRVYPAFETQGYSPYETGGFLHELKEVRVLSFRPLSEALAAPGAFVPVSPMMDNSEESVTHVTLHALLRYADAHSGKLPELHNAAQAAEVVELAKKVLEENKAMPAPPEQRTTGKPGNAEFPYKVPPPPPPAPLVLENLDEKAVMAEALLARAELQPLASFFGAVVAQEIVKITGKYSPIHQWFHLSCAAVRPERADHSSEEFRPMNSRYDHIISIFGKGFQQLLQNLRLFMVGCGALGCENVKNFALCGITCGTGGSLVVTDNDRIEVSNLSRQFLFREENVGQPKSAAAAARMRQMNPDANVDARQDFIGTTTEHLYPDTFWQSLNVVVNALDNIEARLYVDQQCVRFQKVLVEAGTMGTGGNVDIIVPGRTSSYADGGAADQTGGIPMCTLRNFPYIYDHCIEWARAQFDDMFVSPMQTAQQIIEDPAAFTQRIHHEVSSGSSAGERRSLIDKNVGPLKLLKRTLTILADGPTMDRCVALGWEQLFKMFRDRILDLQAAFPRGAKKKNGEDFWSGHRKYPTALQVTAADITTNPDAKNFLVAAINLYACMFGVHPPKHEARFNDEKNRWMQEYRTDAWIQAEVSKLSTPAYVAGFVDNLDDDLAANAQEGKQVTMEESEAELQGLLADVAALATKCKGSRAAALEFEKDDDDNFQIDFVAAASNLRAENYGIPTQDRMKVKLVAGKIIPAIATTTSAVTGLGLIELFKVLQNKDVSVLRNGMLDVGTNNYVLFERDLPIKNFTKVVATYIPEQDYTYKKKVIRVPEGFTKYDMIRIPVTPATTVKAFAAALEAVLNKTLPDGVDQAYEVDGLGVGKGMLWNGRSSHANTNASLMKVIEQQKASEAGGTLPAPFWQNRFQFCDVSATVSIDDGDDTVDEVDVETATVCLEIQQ
# [3] = target: Sialic acid-binding Ig-like lectin 9 (Homo sapiens) (UniProt Q9Y336); assay: Hs-Siglec9 ALPHAscreen SOP 20170721; conditions: 10 µM
# Chain of Sialic acid-binding Ig-like lectin 9 (Homo sapiens) (Q9Y336 whole entry): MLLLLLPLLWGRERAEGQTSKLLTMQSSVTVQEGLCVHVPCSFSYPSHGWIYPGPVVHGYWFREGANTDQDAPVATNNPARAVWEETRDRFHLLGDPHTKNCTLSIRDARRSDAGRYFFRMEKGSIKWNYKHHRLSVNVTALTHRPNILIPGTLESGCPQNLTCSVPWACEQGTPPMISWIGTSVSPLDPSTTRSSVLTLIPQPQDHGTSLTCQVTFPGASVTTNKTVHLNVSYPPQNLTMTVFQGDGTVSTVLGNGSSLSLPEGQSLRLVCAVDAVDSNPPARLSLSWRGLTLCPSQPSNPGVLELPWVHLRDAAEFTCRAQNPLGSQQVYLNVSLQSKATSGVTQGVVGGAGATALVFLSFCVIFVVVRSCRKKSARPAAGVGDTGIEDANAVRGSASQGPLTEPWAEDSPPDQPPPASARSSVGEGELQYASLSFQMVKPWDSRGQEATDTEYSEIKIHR
# Trypanosoma cruzi = assay: Trypanosoma cruzi phosphomannomutase and mannose-1-phosphate guanylyltransferase assay; format: functional; conditions: 10 µM
# [4] = target: T2, Arginase-2, mitochondrial (Homo sapiens) (UniProt P78540); assay: in vitro enzyme assay to detect the production of urea directly proportional to the activity of Arginase II; format: functional; conditions: 33.3 µM; also: in the data most compounds retested in dose-response had high values
# T2 sequence (whole entry): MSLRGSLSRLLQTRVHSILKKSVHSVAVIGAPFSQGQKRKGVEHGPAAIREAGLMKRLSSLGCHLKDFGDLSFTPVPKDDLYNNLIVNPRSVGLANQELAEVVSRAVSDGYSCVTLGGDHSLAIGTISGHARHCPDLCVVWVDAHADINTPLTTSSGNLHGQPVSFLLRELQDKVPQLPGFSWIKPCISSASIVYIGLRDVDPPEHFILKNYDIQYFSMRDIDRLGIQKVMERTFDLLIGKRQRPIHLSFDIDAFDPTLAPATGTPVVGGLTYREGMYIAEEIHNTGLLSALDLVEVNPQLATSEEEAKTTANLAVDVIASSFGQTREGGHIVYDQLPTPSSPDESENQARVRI
# [5] = target: T3, Proteasome subunit beta (Trypanosoma cruzi) (UniProt O96673); assay: Trypanosoma cruzi proteasome chymotrypsin-like activity (TcProtChymo) assay.; also: in the data most compounds retested in dose-response had high values; format: functional; conditions: 9.37 µM
# T3 sequence (whole entry): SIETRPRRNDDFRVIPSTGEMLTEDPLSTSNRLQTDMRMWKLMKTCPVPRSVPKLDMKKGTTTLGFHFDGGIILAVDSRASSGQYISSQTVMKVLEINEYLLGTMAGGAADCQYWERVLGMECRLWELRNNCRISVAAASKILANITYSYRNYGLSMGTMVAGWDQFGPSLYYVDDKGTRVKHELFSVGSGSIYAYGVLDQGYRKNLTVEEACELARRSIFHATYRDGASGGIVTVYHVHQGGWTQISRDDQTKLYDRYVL
# Homo sapiens = species on record: Homo sapiens; assay: To identify inhibition of the IFN signalling (Jak-Stat) pathway via expression of an eGFP reporter gene under the control of an IFN-stimulated response element (ISRE) containing MxA promoter.; format: functional; conditions: 30 µM
# [6] = target: T4, Tyrosyl-tRNA synthetase, putative (Trypanosoma cruzi (strain CL Brener)) (UniProt Q4DSP6); assay: Trypanosoma cruzi tyrosyl tRNA synthetase (TcYRS) _High Tyrosine SOP; format: functional; conditions: 30 µM; also: in the data most compounds retested in dose-response had high values
# T4 sequence (whole entry): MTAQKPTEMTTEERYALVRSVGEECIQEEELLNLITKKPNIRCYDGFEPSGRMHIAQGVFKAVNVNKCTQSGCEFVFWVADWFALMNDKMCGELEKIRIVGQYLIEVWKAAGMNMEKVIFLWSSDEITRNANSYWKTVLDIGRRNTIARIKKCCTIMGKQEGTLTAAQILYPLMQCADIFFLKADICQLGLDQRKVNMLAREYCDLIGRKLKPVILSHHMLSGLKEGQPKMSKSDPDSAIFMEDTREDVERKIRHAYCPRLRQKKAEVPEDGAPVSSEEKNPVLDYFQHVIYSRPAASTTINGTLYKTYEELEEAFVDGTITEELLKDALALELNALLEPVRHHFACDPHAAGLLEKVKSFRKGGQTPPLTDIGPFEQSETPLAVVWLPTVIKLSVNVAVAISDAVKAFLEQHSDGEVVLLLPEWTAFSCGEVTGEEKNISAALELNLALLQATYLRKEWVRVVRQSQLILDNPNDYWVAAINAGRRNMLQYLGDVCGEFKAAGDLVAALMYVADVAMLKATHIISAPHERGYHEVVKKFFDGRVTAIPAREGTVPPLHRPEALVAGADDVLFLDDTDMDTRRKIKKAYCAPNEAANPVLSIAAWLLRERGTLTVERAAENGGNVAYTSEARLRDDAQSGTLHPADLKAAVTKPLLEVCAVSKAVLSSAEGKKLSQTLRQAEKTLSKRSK
# [7] = target: T4, Tyrosyl-tRNA synthetase, putative (Trypanosoma cruzi (strain CL Brener)); assay: Trypanosoma cruzi tyrosyl tRNA synthetase (TcYRS) SOP; format: functional; conditions: 30 µM
# [8] = target: Chromo domain-containing protein 1 (Saccharomyces cerevisiae (strain ATCC 204508 / S288c) (Baker's yeast)) (UniProt P32657); assay: ScCHD-1 Enzyme Inhibition Assay; format: functional; conditions: 30 µM; also: in the data most compounds retested in dose-response had high values
# Chain of Chromo domain-containing protein 1 (Saccharomyces cerevisiae (strain ATCC 204508 / S288c) (Baker's yeast)) (P32657 whole entry, the tested form may be a part): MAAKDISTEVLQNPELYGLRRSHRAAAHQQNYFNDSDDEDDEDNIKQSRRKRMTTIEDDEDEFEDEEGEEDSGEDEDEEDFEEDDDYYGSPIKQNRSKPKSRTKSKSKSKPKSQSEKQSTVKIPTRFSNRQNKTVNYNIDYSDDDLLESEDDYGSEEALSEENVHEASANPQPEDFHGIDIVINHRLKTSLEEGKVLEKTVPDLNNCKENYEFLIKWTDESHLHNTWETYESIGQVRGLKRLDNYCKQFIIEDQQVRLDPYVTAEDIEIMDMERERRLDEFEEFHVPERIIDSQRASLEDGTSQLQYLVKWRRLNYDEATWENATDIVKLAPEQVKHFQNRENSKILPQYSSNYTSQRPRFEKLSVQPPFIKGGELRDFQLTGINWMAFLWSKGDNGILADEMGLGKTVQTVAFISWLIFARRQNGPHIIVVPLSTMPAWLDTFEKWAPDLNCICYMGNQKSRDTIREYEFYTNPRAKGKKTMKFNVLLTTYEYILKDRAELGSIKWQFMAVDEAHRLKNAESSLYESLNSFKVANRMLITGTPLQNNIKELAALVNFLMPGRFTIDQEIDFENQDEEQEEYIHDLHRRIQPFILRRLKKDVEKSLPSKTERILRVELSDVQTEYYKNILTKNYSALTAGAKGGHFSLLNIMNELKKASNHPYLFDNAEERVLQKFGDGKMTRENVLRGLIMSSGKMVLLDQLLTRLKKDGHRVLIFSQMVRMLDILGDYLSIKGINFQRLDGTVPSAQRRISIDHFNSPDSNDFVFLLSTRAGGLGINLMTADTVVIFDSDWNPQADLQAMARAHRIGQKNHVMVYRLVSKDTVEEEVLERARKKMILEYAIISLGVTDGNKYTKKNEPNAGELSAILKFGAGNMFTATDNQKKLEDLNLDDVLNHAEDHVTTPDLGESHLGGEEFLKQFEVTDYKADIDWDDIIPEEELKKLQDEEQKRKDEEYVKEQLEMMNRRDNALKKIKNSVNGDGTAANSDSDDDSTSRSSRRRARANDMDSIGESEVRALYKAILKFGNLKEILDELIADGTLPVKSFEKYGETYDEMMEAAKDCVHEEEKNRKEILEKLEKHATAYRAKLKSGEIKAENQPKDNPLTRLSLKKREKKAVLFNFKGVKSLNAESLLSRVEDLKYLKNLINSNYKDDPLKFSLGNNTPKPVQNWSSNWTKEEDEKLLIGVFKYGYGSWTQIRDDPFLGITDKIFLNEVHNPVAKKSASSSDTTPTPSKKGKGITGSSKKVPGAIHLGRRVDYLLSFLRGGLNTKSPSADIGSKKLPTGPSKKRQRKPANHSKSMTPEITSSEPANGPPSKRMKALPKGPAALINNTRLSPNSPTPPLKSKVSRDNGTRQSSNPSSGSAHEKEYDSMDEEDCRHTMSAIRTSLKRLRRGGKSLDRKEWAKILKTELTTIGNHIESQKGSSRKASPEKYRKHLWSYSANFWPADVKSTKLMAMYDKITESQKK
Compound,Percent Effect [1] [%],Percent Effect [2] [%],Percent Effect [3] [%],Percent Effect (Trypanosoma cruzi) [%],Percent Effect [4] [%],Percent Effect [5] [%],Percent Effect (Homo sapiens) [%],Percent Effect [6] [%],Percent Effect [7] [%],Percent Effect [8] [%]
CCN(Cc1cccc2c1OCO2)C(=O)Nc1ccncc1,-0.455,-2.6,12.1,-2.8,-2.25,2.81,34.4,0.98,0,5.59
O=C(C1=CCCCC1)N1CCC2(CC1)COC(COc1ccccn1)C2 (stereo not given),-4.78,9.09,2.76,-0.292,-0.405,18.1,-0.0236,3.68,17.9,-3.36
CCOc1ccc(CN2CCN(C(=O)c3ccc(C)n3C)CC2)cc1,-2.75,5.33,3.18,1.41,-4.43,12.1,8.63,6.84,15.4,-10.5
O=C1CCC(C(=O)NCc2nn(-c3ccccc3)c3c2CCC3)CN1 (stereo not given),-6.78,5.13,-2.63,-2.16,-2.46,1.96,22,1.44,6.02,0.942
CCc1[nH]ncc1C(=O)N1CCCC(n2cccn2)C1 (stereo not given),-3.15,13.3,7.05,-2.21,4.88,7.38,-9.13,4.74,15.4,-7.04
O=C(Nc1cccc(N2CCCC2)c1)C1CCCN1c1nccs1 (stereo not given),-2.06,-15.4,6.8,8.92,-1.23,1.79,-2.5,8.13,-1.21,-2.52
Cn1c(C2CC2)nc2c1CCN(CCS(=O)(=O)c1ccccc1)C2,-3.66,-5.33,1.61,5.22,0,-2.46,3.62,0.526,0,-4.67
Cc1nc(C)n(CC2CN(CCCOc3ccccc3C)CCO2)n1 (stereo not given),-2.1,-2.67,-2.65,1.61,2.66,0.763,7.57,-0.526,-7.69,-5.97
COCCN1CC(C(=O)NCc2ccnc(-n3cccn3)c2)CC1=O (stereo not given),-3.79,-5.13,-5.84,-1.22,3.28,-1.79,23.2,-2.39,-3.61,6.47
COC(=O)Cn1c(=O)nc2n1C(=O)N(c1ccccc1)C2,-4.54,5.41,-1.57,-7.27,5.94,9.76,17,3.72,9.76,-2.64
NC(=O)CN1CCC(NC(=O)Nc2nccs2)CC1,-1.25,15.4,-19.1,9.11,-0.82,13.1,5.92,1.44,20.5,-8.95
CC(=O)NC1CCCN(C(=O)NCc2cccnc2N(C)C)C1 (stereo not given),-1.76,16,3.66,0.402,6.65,11.4,11.5,8.95,15.4,-11.3
Cc1cc(S(=O)(=O)N2CCc3ccc(F)cc32)cc(C(=O)O)c1C,-5.32,0,7.12,-1.81,-3.99,6.87,-3.81,-15.3,-28.2,-9.5
CCOc1ccc2[nH]c(=O)c(CN3CCC(O)CC3)cc2c1,-8.45,5.41,3.7,3.4,-1.75,3.77,-4.92,9.04,21.9,-0.516
CC(C)c1cc(C(=O)N(C)Cc2cccc3ncccc23)n(C)n1,-3.2,12,13.8,0.986,-1.77,13.1,36.7,3.17,12.5,-26
Cc1ccccc1S(=O)(=O)N1CCCCC1c1ccn[nH]1 (stereo not given),1.53,9.33,-8.62,-7.5,0.443,13.3,19.3,0,7.5,-21.7
Cc1cn2c(n1)CCC(NC(=O)c1cc(Br)cn1C)C2 (stereo not given),-8.37,0,0.858,-3.41,-1.33,8.23,12.4,-1.58,0,-4.6
CCOCC1CN(Cc2ccc(OC)cc2)Cc2nn(C)cc21 (stereo not given),-9.46,3.9,2.27,-1.46,0.405,9.62,15.7,2.63,2.56,0.496
Cc1ccc([C@@H]2CN(C(=O)c3cccnn3)C[C@H]2NC(=O)C2CC2)cc1,-10.6,5.41,16.9,4.17,4.54,13.2,3.04,5.85,19.5,-1.62
O=C(c1cnccn1)N1CCCC2(COCCN(CC3CC3)C2)C1 (stereo not given),-3.64,-1.3,-5.88,-2.43,-0.81,7.15,-2.31,-0.526,5.13,-0.986
O=C(Cc1csc(-c2nnc[nH]2)n1)N1CCCC1Cn1cccn1 (stereo not given),-1.04,8,5.84,-0.402,-3.1,8.74,-1.78,2.63,5.13,-9.48
COc1ncc(CN2CC[C@@](C)(O)[C@H](Oc3cccc(F)c3)C2)cn1,-2.75,9.33,-0.132,-2.76,-1.33,6.73,8.72,4.23,10,-23.1
Cc1ncc2c(n1)CN(CCCc1nc3ccccc3o1)CC2,-8.07,10.7,3.45,0,-3.1,8.91,-14.7,22.6,28.2,-7.47
